Rows were chosen to be rich in hits. Some 2.3% of all compounds tested hit in one or more screens of this group.
TRPV1 agonist: human TRPV1 agonism. TRPV1-expressing cells, Fluo-8 calcium influx, agonist mode. activation, % at 8.33 µM. Q8NER1. 320,000 tested, 0.19% active; in the data active means activation above about 80%; inconclusive means between about 30% and that limit; further: 0% is about no effect
Target sequence (Q8NER1 whole entry, looked up): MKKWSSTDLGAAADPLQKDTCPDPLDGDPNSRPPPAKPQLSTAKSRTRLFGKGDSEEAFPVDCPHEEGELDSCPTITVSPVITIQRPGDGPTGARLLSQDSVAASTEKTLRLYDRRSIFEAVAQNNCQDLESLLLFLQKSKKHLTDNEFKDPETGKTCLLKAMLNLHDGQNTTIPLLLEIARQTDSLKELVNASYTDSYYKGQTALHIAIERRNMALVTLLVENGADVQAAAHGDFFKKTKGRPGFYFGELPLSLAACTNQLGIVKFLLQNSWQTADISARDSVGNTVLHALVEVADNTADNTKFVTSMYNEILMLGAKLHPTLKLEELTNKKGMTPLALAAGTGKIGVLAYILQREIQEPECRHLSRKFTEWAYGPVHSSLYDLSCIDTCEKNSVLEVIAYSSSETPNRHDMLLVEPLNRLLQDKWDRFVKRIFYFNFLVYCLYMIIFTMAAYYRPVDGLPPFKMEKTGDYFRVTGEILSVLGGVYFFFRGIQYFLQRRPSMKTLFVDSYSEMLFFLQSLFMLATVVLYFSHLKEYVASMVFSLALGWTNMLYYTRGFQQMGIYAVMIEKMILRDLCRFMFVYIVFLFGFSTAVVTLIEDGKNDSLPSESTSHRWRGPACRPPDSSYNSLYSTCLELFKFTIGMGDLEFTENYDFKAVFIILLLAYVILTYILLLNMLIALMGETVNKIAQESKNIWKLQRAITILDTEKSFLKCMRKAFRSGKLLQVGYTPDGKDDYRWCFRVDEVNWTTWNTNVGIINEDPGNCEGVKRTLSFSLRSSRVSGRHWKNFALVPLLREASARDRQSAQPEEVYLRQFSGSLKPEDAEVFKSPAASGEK
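TRPV1-expressing cells were cultured overnight at 35.5C and loaded with Fluo-8 calcium dye for 40 to 90 min at room temperature. After a 10 s baseline, compound was added and calcium influx was read kinetically for 3 min (ex 480/em 520 nm).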
TRPV1 potentiator: human TRPV1 potentiation; Q8NER1; TRPV1-expressing cells, Fluo-8 calcium influx, capsaicin EC20 potentiation; potentiation, % at 8.33 µM; 320,000 tested, 0.02% active; AID 540277; in the data active means potentiation above about 80%; inconclusive means between about 30% and that limit; further: 0% is about no effect
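Cells expressing TRPV1 were dye-loaded with Fluo-8 and read kinetically: 10 s baseline, 3 min after compound (agonist portion), then 2 min after EC20 capsaicin (allosteric enhancer portion). Calcium-bound dye fluorescence at 480/520 nm.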
FUS suppressor: rescues growth of FUS-expressing yeast; 390,000 tested, 0.24% active; AID 1347120; Potency, µM (titrated, usually from 76.6 µM), actives largely listed as activators; S. cerevisiae FUS-expressing, growth rescue, OD600, 24 h;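 further: potency means the concentration at half of the fitted maximal effect; plate controls were DMSO vehicle for no effect and reference control for full effect; nearly all actives have a fitted effect of over 55% in size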
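Toxicity suppression screen in FUS-yeast. Cells induced with 2% galactose, starting OD 0.005, treated 24hr at 30C with compounds at multiple final concentrations; growth by OD600.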
ELG1 repair inh: blocks ELG1-dependent DNA repair in HEK293T cells. HEK293T ELG1-luciferase reporter, luminescence, 16 h; DNA damage induced by 5-fluorouridine. Potency, µM (highest dose often 46.1 µM), without a hit: top-dose activity change, negative = inhibition, actives largely listed as inhibitors. 330,000 tested, 2.3% active. AID 504467; further: potency means the concentration at half of the fitted maximal effect; on the % scale 0 is the no-effect control and ±100 the full control effect; nearly all actives have a fitted effect of over 55% in size
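Luminescence from the luciferase reporter, measured 30 min after ONE-Glo reagent at room temperature, was the read-out. Beforehand, 2,000 cells per well were exposed for 16 hr at 37 °C to 5-fluorouridine together with compound or vehicle.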
Giardia kill: kills Giardia lamblia; 340,000 tested, 0.15% active; AID 540267; activity change, % at 7.66 µM, hits read low; Giardia lamblia trophozoite viability; in the data active means activity change below about -80%; inconclusive means between about -30% and that limit;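 further: parasites exposed to compound for two days anaerobically before the ATP read; on the % scale 0 is the no-effect control and ±100 the full control effect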
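ATP-content bioluminescence gauges trophozoite survival. Cells (100/well) receive compound and incubate anaerobically for 48 hrs at 37 deg C; detection reagent follows for 15-30 min at room temperature.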
An asterisk follows results filed as active. Unless noted, the call rests on the fitted dose curve; in most records, active means well fitted curve in the direction sought with a large enough effect; inconclusive means small, poorly fitted or top-dose-only effect, or another doubt; inactive means no such curve, though single readings can be large; an effect the other way counts as inactive or inconclusive.

What do the screens show for `CC(=O)N1CCc2c(sc3c2c(=O)n(-c2ccc(C)cc2)c(=O)n3Cc2ccccc2C)C1`?
FUS suppressor: inactive

Results for C=C(C)COc1ccc(-c2n[nH]c(C)c2-c2ccc(OC)c(OC)c2)c(O)c1 ?
TRPV1 agonist: 8; TRPV1 potentiator: 1; FUS suppressor: inactive; ELG1 repair inh: 21µM*; Giardia kill: 14

How did COCCNC(=O)c1cc(-c2ccccc2)nn1CC1CC(c2cccc([N+](=O)[O-])c2)=NO1 (configuration not stated) do in these assays?
FUS suppressor: inactive; Giardia kill: 14

What do the screens show for `O=C(Nc1cc(S(=O)(=O)N2CCOCC2)ccc1N1CCCC1)c1ccc2c(c1)S(=O)(=O)c1ccccc1C2=O`?
TRPV1 agonist: 3; TRPV1 potentiator: 14; FUS suppressor: inactive; ELG1 repair inh: 10µM*; Giardia kill: 11

What do the screens show for `CC(C)(C)c1ccc2c(c1)OC(C(=O)N/N=C/c1ccc([N+](=O)[O-])o1)CO2` (configuration not stated)?
TRPV1 agonist: inconclusive; TRPV1 potentiator: -10; FUS suppressor: inactive; ELG1 repair inh: inconclusive; Giardia kill: -98*

What do the screens show for `COc1ccc(CN2CCN(C(=O)c3ccc4nc(N5CCOCC5)sc4c3)CC2)c(OC)c1OC`?
TRPV1 agonist: 1; TRPV1 potentiator: -5; FUS suppressor: inactive; ELG1 repair inh: 21µM*; Giardia kill: -1

Results for O=c1c2ccccc2ccc2ccccc12 ?
TRPV1 agonist: 0; TRPV1 potentiator: 2; FUS suppressor: inactive; ELG1 repair inh: 22%; Giardia kill: 2

Results for CC(=O)c1ccc(-c2cnc3c(NC=O)cc(-c4ccccc4Oc4ccccc4)cn23)cc1 ?
FUS suppressor: 25µM*

Results for COC(=O)c1ccccc1NC(=S)N(Cc1ccc2c(c1)OCO2)Cc1cc2ccc(C)cc2[nH]c1=O ?
TRPV1 agonist: -1; TRPV1 potentiator: -3; ELG1 repair inh: 5.8µM*; Giardia kill: -18

How did COC(=O)c1ccc(CNC(=O)c2cc(COc3cncc(Cl)c3)on2)cc1 do in these assays?
TRPV1 agonist: 14; TRPV1 potentiator: 22; FUS suppressor: inactive; ELG1 repair inh: 21µM*; Giardia kill: 13

What do the screens show for `CCc1cc(C(=O)Nc2ccc(S(=O)(=O)NC3=NCCCCC3)cc2)sc1C`?
TRPV1 agonist: -1; TRPV1 potentiator: -3; FUS suppressor: 25µM*; ELG1 repair inh: -20%; Giardia kill: -26

How did Cc1ccc(C2C(=O)N(C3CCCCCC3)CC(=O)N2C(C)C)cc1 (configuration not stated) do in these assays?
FUS suppressor: inactive

How did O=C(NC(=S)Nc1cc(Cl)ccc1N1CCOCC1)c1ccccc1[N+](=O)[O-] do in these assays?
TRPV1 agonist: inconclusive; TRPV1 potentiator: -5; FUS suppressor: inactive; ELG1 repair inh: 16µM*; Giardia kill: -18

What do the screens show for `Cc1ccccc1NC(=O)CSc1nnc(COc2ccc(Cl)cc2)o1`?
FUS suppressor: inactive

How did CC(C)(C)OC(=O)NCc1ccc(CNC(=O)c2nc[nH]c2C(=O)N2CCN(C(=O)OC(C)(C)C)CC2)cc1 do in these assays?
TRPV1 agonist: 8; TRPV1 potentiator: 1; FUS suppressor: inconclusive; ELG1 repair inh: 12µM*; Giardia kill: 6

How did Cc1nnc(SCC(=O)Nc2cc(-c3cc(C)c(C)cc3C)nn2-c2ccccc2)s1 do in these assays?
TRPV1 agonist: 13; TRPV1 potentiator: -4; FUS suppressor: 25µM*; ELG1 repair inh: inconclusive; Giardia kill: -6

How did COC(=O)c1cccc(NC(=O)NC23CC4CC(CC(C4)C2)C3)c1 do in these assays?
TRPV1 agonist: 2; TRPV1 potentiator: 17; FUS suppressor: inactive; ELG1 repair inh: inconclusive; Giardia kill: 8

What do the screens show for `Cc1ccc(-c2nc(Nc3ccc(N4CCOCC4)cc3)c3ccccc3n2)cc1`?
TRPV1 agonist: 0; TRPV1 potentiator: 5; FUS suppressor: inactive; ELG1 repair inh: 23µM*; Giardia kill: -5

How did CCSc1nnc(NC(=O)C2Cc3ccccc3CN2S(=O)(=O)CC)s1 (configuration not stated) do in these assays?
TRPV1 agonist: -2; TRPV1 potentiator: -2; FUS suppressor: 3.5µM*; ELG1 repair inh: inconclusive; Giardia kill: 0

How did COCCn1c(N)c(C(=O)NCC2CCCO2)c2nc3ccccc3nc21 (configuration not stated) do in these assays?
TRPV1 agonist: 27; TRPV1 potentiator: -16; FUS suppressor: inactive; ELG1 repair inh: inconclusive; Giardia kill: 3

What do the screens show for `O=C1C2C(C(=O)N1CCN1CCN(Cc3ccc([N+](=O)[O-])cc3)CC1)[C@H]1C=C[C@@H]2C1` (some centres not stated)?
TRPV1 agonist: -3; TRPV1 potentiator: 9; FUS suppressor: inactive; ELG1 repair inh: 16µM*; Giardia kill: 6

What do the screens show for `CCOc1cc(CNc2ccc(O)cc2)ccc1OCc1ccc(Cl)cc1`?
FUS suppressor: inactive

How did Cn1cc(S(=O)(=O)c2ccc(Cl)cc2)c(=O)c2cc(F)c(N3CCCC3)cc21 do in these assays?
FUS suppressor: inactive

Results for O=C(Nc1ccc(Cl)cn1)c1ccc(COc2ccccc2Br)o1 ?
TRPV1 agonist: 17; TRPV1 potentiator: -6; FUS suppressor: inactive; ELG1 repair inh: inconclusive; Giardia kill: -12

How did O=C(c1cccc(C(=O)N2CCN(c3ccccc3F)CC2)c1)N1CCN(c2ccccc2F)CC1 do in these assays?
TRPV1 agonist: -4; TRPV1 potentiator: 16; FUS suppressor: inconclusive; ELG1 repair inh: 16µM*; Giardia kill: 11

How did Cc1ccc(C(=O)C=CC=Cc2ccccc2)cc1 do in these assays?
FUS suppressor: inactive

Results for CNc1ccccc(C(=O)/C=C/c2ccccc2OC)c1=O ?
TRPV1 agonist: -2; TRPV1 potentiator: 1; ELG1 repair inh: 23µM*; Giardia kill: -1

How did COc1cc(CNc2ccc(N3CCCCC3)cc2)ccc1OCC(=O)NC(C)(C)C do in these assays?
TRPV1 agonist: 2; TRPV1 potentiator: 2; FUS suppressor: inconclusive; ELG1 repair inh: 9.2µM*; Giardia kill: -5

Results for Oc1c(Cl)cc(Cl)cc1/C=C/c1ccc2cccc(O)c2n1 ?
TRPV1 agonist: 16; TRPV1 potentiator: 13; FUS suppressor: inactive; ELG1 repair inh: 23µM*; Giardia kill: 16

Results for COc1cc(NC(=O)CSc2ncnc3c2cnn3Cc2ccccc2)cc(OC)c1 ?
TRPV1 agonist: -2; TRPV1 potentiator: 26; FUS suppressor: inactive; ELG1 repair inh: inconclusive; Giardia kill: 41

Results for CC1(C(=O)NS(=O)(=O)c2ccc(Cl)s2)CCN1C(=O)Cc1ccccc1Cl (configuration not stated) ?
FUS suppressor: inactive

How did Cc1cc(-c2ccc(C(C)C)c(S(=O)(=O)N3CCN(c4ccccc4)CC3)c2)on1 do in these assays?
TRPV1 agonist: 16; TRPV1 potentiator: -17; FUS suppressor: inactive; ELG1 repair inh: inconclusive; Giardia kill: -12

High-throughput results from PubChem.
